We go through 25 sequences from the OligoGym collection.
Note: reference of the scale not given here.

One test deals with ANXA11. As to the kind of experiment: pooled miR-30 sensor sort-seq; sequence = guide strand. The conditions noted are these: shRNA.
Sequence TCTAGGACGGTGAATCTCGGGG came in with a sensor-assay potency score (higher = more potent) of -0.586.
Still for that read-out and setting: in the case of TAGGATCTGCTGCCGCTGCTTG it was -0.946; in that of TTGAAAACTGCTACCAGGTGGG, -0.0336.
Same read-out and setting: in the case of TTTAATTCTCGGATGTGCTCAT it was 0.906.
Same read-out and setting: in the case of TATCTCATAAATGTCAAAGAGG it was -1.14; in that of ATGCTCTTCTCAATGTCCCGGC, -0.72; in that of ATACTCTGATCTGATGTCCAGG, -0.494.
TTCATCAGTGCCAACCCCCTTG yielded a sensor-assay potency score (higher = more potent) of 0.00983.
On the same count and under the same terms, the result for TATACTCTGATCTGATGTCCAG reads -0.656; that for TTGAACTGCCCCGCATAGGTGG, -0.724.
The same measure, in the same setting: in the case of TTGAACTTGGACTCGTCTGTTC it was -0.177; in that of ATCTTCAGCAGAATCTTCCGGT, 0.075.
The sequence TCTTGAGACATTTCACCACGGC returned a sensor-assay potency score (higher = more potent) of -0.11.
Still for that read-out and setting: in the case of TATTTTAGCAGCAAGAGGCTGT it was 0.315; in that of TTTGATCAAATCCTTGCCGTAA, -0.559; in that of TCTGATGTCCAGGAGGTCGGTC, -0.593.
On the same count and under the same terms, in the case of TCGTGGTACAGCGACTTGCCGT it was -1.23; in that of TCCGCTTATACTCTGATCTGAT, -0.656; in that of TAAATGTCAAAGAGGACTGGGG, -0.276.
The same measure, in the same setting: in the case of TATTCTTGAGACATTTCACCAC it was 0.412.
For TTAGAAACAGACATTCTTTTGG, the sensor-assay potency score (higher = more potent) is 0.574.
Same read-out and setting: the result for TTCTGCTTTGTAGGCTCTGTTT reads -1.4.

The next test has as its target ANXA5. The test is described as above. The conditions noted are these: shRNA.
TAAATTGCCAGAAGTCTCGCGG: the sensor-assay potency score (higher = more potent) turned out to be 0.467.
The same measure, in the same setting: in the case of TTGAAATCCTGATATAGTCATG it was -1.04.
The same measure, in the same setting: the result for TTTAGTTGCGAACTTCACTAAT reads -0.975.
